{"source": "PubChem BioAssay (EPA / NIEHS)", "note": "Results filed as inconclusive are left out. Calls of active or inactive are those of the source. The calls were made as follows: active = hit-call score of the fitted dose curve at least 0.9, where 1 is the maximum; inconclusive = response in the unintended direction; inactive = score below 0.9."}
{"target": "zebrafish Thyroid Hormone Receptor alpha (TRa), thraa (gene 30670) (UniProt Q98867)", "sequence (Q98867 whole entry, looked up, the tested form may be a part)": "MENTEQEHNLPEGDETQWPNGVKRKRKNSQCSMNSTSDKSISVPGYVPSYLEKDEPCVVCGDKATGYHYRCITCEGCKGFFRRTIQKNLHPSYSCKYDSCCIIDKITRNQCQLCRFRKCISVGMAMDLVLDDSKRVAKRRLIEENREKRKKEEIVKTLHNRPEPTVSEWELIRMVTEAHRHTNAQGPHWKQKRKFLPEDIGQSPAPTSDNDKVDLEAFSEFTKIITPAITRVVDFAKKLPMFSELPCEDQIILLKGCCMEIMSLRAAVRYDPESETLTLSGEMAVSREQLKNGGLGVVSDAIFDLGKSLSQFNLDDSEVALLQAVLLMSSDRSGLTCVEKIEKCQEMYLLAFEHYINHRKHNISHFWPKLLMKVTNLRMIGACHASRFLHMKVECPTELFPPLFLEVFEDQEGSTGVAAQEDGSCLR", "assay": "ATG_zfTRa_XSP1: Attagene TRANS-FACTORIAL Multi-Species (XSP1) HepG2 Assay for zebrafish Thyroid Hormone Receptor alpha (TRa) (AID 2283807)", "method_in_brief": "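HepG2 cells transiently transfected with GAL4-UAS reporter units including a zebrafish TRa–Gal4 chimera, dosed 24 h with 3 nM 6-alpha-fluorotestosterone present. Reporter mRNA quantified by RT-PCR and capillary electrophoresis; gain versus DMSO.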"}
{"molecule": "COC(=O)N(OC)c1ccccc1COc1ccn(-c2ccc(Cl)cc2)n1", "outcome": "inactive"}
{"molecule": "CCCN(CCC)c1c([N+](=O)[O-])cc(S(N)(=O)=O)cc1[N+](=O)[O-]", "outcome": "inactive"}
{"molecule": "CCCCC(CC)COC(=O)c1ccccc1C(=O)OCC(CC)CCCC", "note": "(configuration not stated)", "outcome": "inactive"}
{"molecule": "CO/C=C(/C(=O)OC)c1ccccc1Oc1cc(Oc2ccccc2C#N)ncn1", "outcome": "inactive"}
{"molecule": "C=CC1(C)OC(=O)N(c2cc(Cl)cc(Cl)c2)C1=O", "note": "(configuration not stated)", "outcome": "inactive"}
{"molecule": "COc1ccc(C(c2ccc(OC)cc2)C(Cl)(Cl)Cl)cc1", "outcome": "inactive"}
{"molecule": "CCCC1COC(Cn2cncn2)(c2ccc(Cl)cc2Cl)O1", "note": "(configuration not stated)", "outcome": "inactive"}
{"molecule": "CC(C)Oc1cc(-n2nc(C(C)(C)C)oc2=O)c(Cl)cc1Cl", "outcome": "inactive"}
{"molecule": "CON(C)C(=O)Nc1ccc(Cl)c(Cl)c1", "outcome": "inactive"}
{"molecule": "CCCCOC(=O)c1ccccc1C(=O)OCCCC", "outcome": "inactive"}
{"molecule": "OC(c1ccc(Cl)cc1)(c1cncnc1)c1ccccc1Cl", "note": "(configuration not stated)", "outcome": "inactive"}
{"molecule": "CC(C)(C)c1ccc(CSc2cnn(C(C)(C)C)c(=O)c2Cl)cc1", "outcome": "inactive"}
{"target": "zebrafish Thyroid Hormone Receptor beta (TRb), thrb (gene 30607) (UniProt Q9PVE4)", "sequence (Q9PVE4 whole entry, looked up, the tested form may be a part)": "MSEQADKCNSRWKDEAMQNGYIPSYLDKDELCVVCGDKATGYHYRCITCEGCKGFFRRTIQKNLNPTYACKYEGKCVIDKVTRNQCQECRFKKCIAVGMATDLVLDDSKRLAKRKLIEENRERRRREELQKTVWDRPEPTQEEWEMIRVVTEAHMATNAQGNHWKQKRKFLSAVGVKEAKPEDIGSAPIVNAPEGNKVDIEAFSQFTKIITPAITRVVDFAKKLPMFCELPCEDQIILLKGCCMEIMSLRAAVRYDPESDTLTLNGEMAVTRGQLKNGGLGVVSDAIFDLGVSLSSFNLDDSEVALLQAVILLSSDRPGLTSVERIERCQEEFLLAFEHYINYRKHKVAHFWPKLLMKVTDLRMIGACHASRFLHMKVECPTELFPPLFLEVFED", "assay": "ATG_zfTRb_XSP1: Attagene TRANS-FACTORIAL Multi-Species (XSP1) HepG2 Assay for zebrafish Thyroid Hormone Receptor beta (TRb) (AID 2283809)", "method_in_brief": "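HepG2 cells transiently transfected with multiplexed GAL4-UAS reporter units expressing chimeric zebrafish TRb–Gal4. Dosed 24 h with 3 nM 6-alpha-fluorotestosterone present; reporter mRNA measured by RT-PCR, HpaI digestion and capillary electrophoresis; gain of signal versus DMSO.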"}
{"molecule": "COP(=S)(OC)Oc1nc(Cl)c(Cl)cc1Cl", "outcome": "inactive"}
{"molecule": "COC(=O)N(OC)c1ccccc1COc1ccn(-c2ccc(Cl)cc2)n1", "outcome": "inactive"}
{"molecule": "CCCN(CCC)c1c([N+](=O)[O-])cc(S(N)(=O)=O)cc1[N+](=O)[O-]", "AC50": "9.16 µM (active)"}
{"molecule": "CCCCC(CC)COC(=O)c1ccccc1C(=O)OCC(CC)CCCC", "note": "(configuration not stated)", "AC50": "100 µM (active)"}
{"molecule": "C#CCOS(=O)OC1CCCCC1Oc1ccc(C(C)(C)C)cc1", "note": "(configuration not stated)", "outcome": "inactive"}
{"molecule": "CCOP(=S)(OCC)SCn1c(=O)oc2cc(Cl)ccc21", "AC50": "49.8 µM (active)"}
{"molecule": "CO/C=C(/C(=O)OC)c1ccccc1Oc1cc(Oc2ccccc2C#N)ncn1", "outcome": "inactive"}
{"molecule": "C=CC1(C)OC(=O)N(c2cc(Cl)cc(Cl)c2)C1=O", "note": "(configuration not stated)", "AC50": "51.6 µM (active)"}
{"molecule": "COc1ccc(C(c2ccc(OC)cc2)C(Cl)(Cl)Cl)cc1", "outcome": "inactive"}
{"molecule": "CC(C)Oc1cc(-n2nc(C(C)(C)C)oc2=O)c(Cl)cc1Cl", "outcome": "inactive"}
{"molecule": "CON(C)C(=O)Nc1ccc(Cl)c(Cl)c1", "outcome": "inactive"}
{"molecule": "CCCCOC(=O)c1ccccc1C(=O)OCCCC", "outcome": "inactive"}
{"molecule": "CC(C)(C)c1ccc(CSc2cnn(C(C)(C)C)c(=O)c2Cl)cc1", "outcome": "inactive"}
{"tested_on": "not listed separately", "assay": "ATG_XTT_Cytotoxicity_XSP1: Cytotoxicity Assessment in the Attagene TRANS-FACTORIAL Multi-Species (XSP1) HepG2 Assay (AID 2283810)", "method_in_brief": "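XTT viability readout taken at 24 hours post-dosing in HepG2 liver cells co-treated with 3 nM 6-alpha-fluorotestosterone. Signal loss relative to DMSO controls reflects cytotoxicity.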"}
{"molecule": "CCCCNC(=O)OCC#CI", "AC50": "23.2 µM (active)"}
{"molecule": "COC(=O)N(OC)c1ccccc1COc1ccn(-c2ccc(Cl)cc2)n1", "outcome": "inactive"}
{"molecule": "CCCN(CCC)c1c([N+](=O)[O-])cc(S(N)(=O)=O)cc1[N+](=O)[O-]", "AC50": "161 µM (active)"}
{"molecule": "CCCCC(CC)COC(=O)c1ccccc1C(=O)OCC(CC)CCCC", "note": "(configuration not stated)", "outcome": "inactive"}
{"molecule": "CCOP(=S)(OCC)SCn1c(=O)oc2cc(Cl)ccc21", "outcome": "inactive"}
{"molecule": "COc1ccc(C(c2ccc(OC)cc2)C(Cl)(Cl)Cl)cc1", "outcome": "inactive"}
{"molecule": "CCCC1COC(Cn2cncn2)(c2ccc(Cl)cc2Cl)O1", "note": "(configuration not stated)", "outcome": "inactive"}
{"molecule": "CC(C)Oc1cc(-n2nc(C(C)(C)C)oc2=O)c(Cl)cc1Cl", "outcome": "inactive"}
{"molecule": "CON(C)C(=O)Nc1ccc(Cl)c(Cl)c1", "outcome": "inactive"}
{"molecule": "CCCCOC(=O)c1ccccc1C(=O)OCCCC", "outcome": "inactive"}
{"molecule": "OC(c1ccc(Cl)cc1)(c1cncnc1)c1ccccc1Cl", "note": "(configuration not stated)", "outcome": "inactive"}
{"molecule": "CC(C)(C)c1ccc(CSc2cnn(C(C)(C)C)c(=O)c2Cl)cc1", "outcome": "inactive"}
